In the library only some 19% were active in any assay of this set; here they are far more common.
BCR signal inh: inhibitors of chronic active B-cell receptor signaling. ABC-DLBCL IkBa-CBG/CBR reporter, luminescence ratio, 4 h. 340,000 tested, 0.05% active. Potency, µM (top dose mostly 46.1 µM), most hits filed as inhibitors. AID 493014; active = well fitted inhibition curve with a large enough effect in the signal ratio, with a control signal flat, not every such curve was filed as active; inconclusive = small, poorly fitted or top-dose-only effect, or effect the other way, or a change in a side signal; the % refers to the signal ratio
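Compounds up to 46 uM were incubated four hours with TMD8 cells whose green CBG68 luciferase is fused to IkappaBalpha; red CBR luminescence normalised the signal, and concentration-effect curves were fitted to fusion, red and ratio data.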
TDP1 cell noCPT: qHTS for Inhibitors of human tyrosyl-DNA phosphodiesterase 1 (TDP1): qHTS in cells in absence of CPT; DT40 Tdp1-/- hTDP1 cells, no CPT, ATP luminescence, 48 h; Potency, µM (highest dose often 46.2 µM), usual class: inhibitors; 420,000 tested, 15% active; also: nearly all actives have a fitted effect of over 55% in size
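Chicken DT40 Tdp1-/- cells stably complemented with human TDP1 were seeded at 400 cells/well with DMSO in place of 20 nM camptothecin. After compound pinning, cells grew at least 48 hr at 37 °C; viability read by CellTiter-Glo luminescence.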
IL1B secr inh: blocks inflammasome-driven IL-1 beta release; THP-1 LPS/ATP IL-1B secretion, AlphaLISA, 16 h; stronger effect = lower value; activity change, % at 57.5 µM; 360,000 tested, 4.7% active; AID 743279; in the data active = activity change below about -50%; inconclusive = mostly about -30% to -49%
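Secreted IL-1B measured by AlphaLISA bead assay after 16 h compound exposure of THP-1 cells; compounds (final up to 57.5 uM) added 1 h before LPS (250 ng/mL) and ATP (1.25 mM) stimulation; lower signal means less secretion.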
MCF10A rereplic: inducers of DNA re-replication in MCF 10A breast cells; MCF 10A DNA re-replication, Hoechst nuclear intensity, 48 h; Potency, µM (doses to about 46.1 µM), hits mostly activators; 350,000 tested, 2.9% active; also: nearly all actives have a fitted effect of over 50% in size
DT40 TDP1 CPT: DT40-hTDP1 cell growth loss with CPT; chicken DT40 Tdp1-/-;hTDP1 cells + 20 nM CPT, ATP luminescence, 48 h; Potency, µM (highest dose often 46.2 µM), hits mostly inhibitors; 420,000 tested, 12% active; also: nearly all actives have a fitted effect of over 55% in size
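Cell growth measured by CellTiter-Glo luminescence after a minimum 48 h, 37 C compound exposure with 20 nM CPT in Tdp1-knockout DT40 cells stably expressing hTDP1, seeded 400/well; qHTS titration format.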
SW480 rereplic: induces DNA re-replication in SW480 colon adenocarcinoma cells; SW480 DNA re-replication, Hoechst DNA content imaging, 48 h; AID 624297; 340,000 tested, 1.8% active; Potency, µM (titrated, usually from 46.1 µM), usual class: activators; also: nearly all actives have a fitted effect of over 55% in size
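DNA re-replication was detected as more nuclei of elevated Hoechst intensity after 48 hr exposure to compound (23 nL pinned per well of 250 cells).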
Numbers stand for hits; – = inactive; ? = inconclusive; · = no result shown. Unless noted, calls follow the shape of the dose curve; as a rule, active = well fitted curve in the direction sought with a large enough effect; inconclusive = small, poorly fitted or top-dose-only effect, or another doubt; inactive = no such curve, though single readings can be large; an effect the other way counts as inactive or inconclusive.

SMILES	BCR signal inh	TDP1 cell noCPT	IL1B secr inh	MCF10A rereplic	DT40 TDP1 CPT	SW480 rereplic
CCc1ccc2c(Cl)c(C(=O)N/N=C/c3c[nH]c4ccccc34)sc2c1	?	?	-50.1	?	20.6µM	?
COc1cc(OC)cc(C(=O)N[C@H](C(=O)Nc2cc(F)ccc2C)C(C)C)c1	–	–	–	–	–	–
COc1ccccc1NC(=O)c1cc(S(=O)(=O)N2CCCCCC2)ccc1F	–	?	?	–	?	–
O=C1NC(c2ccccc2)N=C2Oc3ccccc3C=C12 (configuration not stated)	·	4.61µM	-53.6	?	4.61µM	?
Cc1ccccc1NC(=O)COc1ccc(Br)cc1C	?	?	–	–	–	–
COc1ccccc1-c1ccc2c(c1)C(C)(Cc1ccc(OC(F)(F)F)cc1)C(=O)N2 (configuration not stated)	·	?	-52	·	?	·
CCC(C(=O)O)n1ccc2cc(S(=O)(=O)N3CCCCC3)ccc21 (configuration not stated)	·	–	·	·	–	·
COC(=O)C1CCN(C(=O)COc2ccc(S(=O)(=O)N3CCOCC3)cc2Cl)CC1	–	–	–	–	–	–
O=C(NCc1ccccc1)C1CCN(c2ncnc3c2nc2n3CCCCC2)CC1	·	–	·	·	–	·
O=C(Nc1ccc2c(c1)N(C1CCCC1)C(=O)c1ccccc1S2)c1ccccc1	?	12µM	·	·	?	·
O=C(CSc1nncs1)Nc1ccc(N2CCCCC2)cc1	–	16.4µM	–	–	?	–
COc1ccc(CNC(=O)COC(=O)c2ccc(Br)o2)cc1	–	–	–	–	–	–
NNC(=O)c1sccc1OCc1cccc(C(F)(F)F)c1	–	?	–	–	21µM	?
C=C1[C@@H]2CC[C@@H](C2)C1(C)C	·	–	·	·	–	·
N#Cc1c[nH]n2c(NC3CCCC3)c(-c3ccc(Cl)cc3)nc12	·	16µM	·	·	?	·
CCS(=O)(=O)N1CCc2cc(C(=O)Nc3cc(Cl)ccc3C)ccc21	·	23.1µM	·	·	29.1µM	·
CCC1CN(C(=O)N2CCC(C(=O)N3CCN(c4cccc(C)c4C)CC3)CC2)c2ccccc2O1 (configuration not stated)	·	5.8µM	·	·	7.3µM	·
NC(=O)c1cccc(-c2ccnc3c2CC(C(=O)NCc2ccc(F)c(F)c2)O3)c1 (configuration not stated)	·	8.2µM	–	·	4.6µM	·
CCOC(=O)CC(NC(=O)c1cc2cc(OC)ccc2oc1=O)c1ccc(OC)cc1 (configuration not stated)	·	–	·	·	?	·
COc1cccc2cc(C(=O)c3ccc([N+](=O)[O-])cc3)oc12	–	–	–	?	–	–
COc1ccc(S(=O)(=O)N2CCOCC2)cc1NC(=O)c1ccc(S(=O)(=O)N(C)c2ccccc2OC)cc1	·	?	–	–	?	–
Cc1ccc(S(=O)(=O)NC(=O)c2ccccc2C)cc1	–	–	–	–	–	–
C=CCNc1oc(-c2cccs2)nc1S(=O)(=O)c1ccccc1	?	–	–	–	–	–
CN(CC1CCCN(CCc2cccc(C(F)(F)F)c2)C1)C(=O)c1ccco1 (configuration not stated)	–	–	–	–	–	–
CCCCN=C1NN=C(c2ccc(C)c(C)c2)CS1	?	?	?	–	?	–
Fc1ccccc1/C=N/n1cc(-c2ccccc2)[nH]c1=S	–	8.2µM	–	–	14.6µM	–
Cc1ccc(S(=O)(=O)Nc2ccc3nc(C)oc3c2)cc1	·	10.3µM	–	–	18.4µM	–
Cn1c(CN2CCCCC2)nc2cc(NC(=O)c3ccccc3Cl)ccc21	?	23µM	–	–	16µM	–

Bioassay records (PubChem BioAssay)
